Data reported in PubChem BioAssay AID2578 (National Center for Advancing Translational Sciences (NCATS), 2010).
The source made the active and inactive calls. The call rests on the fitted dose curve; in most records, active means well fitted curve in the direction sought with a large enough effect; inactive means no such curve, though single readings can be large or run the other way.

molecular target: Alpha-galactosidase A (Homo sapiens) (UniProt P06280); test: qHTS Assay for Inhibitors and Activators of N370S glucocerebrosidase as a Potential Chaperone Treatment of Gaucher Disease: Alpha-Galactosidase Counterscreen; details: purified enzyme, 4-MU-alpha-Gal fluorescence, 20 min; series mostly up to 57.5 µM; activity change, negative = inhibition: at the top concentration
Description: NIH Chemical Genomics Center [NCGC] NIH Molecular Libraries Probe Production Centers Network [MLPCN] MLPCN Grant: MH086442-01 Assay Submitter (PI): Wei Zheng Glucocerebrosidase (GC) catalyzes the hydrolysis of beta-glucocerebroside to glucose and ceramide in lysosomes. Mutations in the glucocerebrosidase gene result in Gaucher disease, an autosomal recessive lysosomal storage disorder. Many of the mutations encountered in patients with Gaucher disease are missense alterations that may cause misfolding, decreased stability and/or mistrafficking of this lysosomal protein. […] These inhibitors include iminosugar analogs and three non-iminosugar inhibitors identified from a previous HTS of 62,000 compounds with the wild type recombinant enzyme. However, the enhancement of enzyme activity by the chaperone action of an enzyme inhibitor must be balanced against the direct inhibition of the enzyme. An enzyme activator could also function as a chaperone by binding to the enzyme and helping to correct its misfolding and mistrafficking. While activators for GC have not yet been identified, they may have better therapeutic potential than inhibitors. Therefore the discovery and development of chemical activators may provide a new strategy for the chaperone therapy. To characterize compound selectivity, selected hits from the primary screen were screened against purified alpha-galactosidase, a related sugar hydrolase. Alpha-galactosidase is a homodimeric glycoprotein that hydrolyzes the terminal alpha-galactosyl moieties from glycolipids and glycoproteins.
NCGC Assay Protocol Summary: This is a fluorogenic enzyme assay with 4-Methylumbelliferyl alpha-D-galactopyranoside as the substrate and human […] as the enzyme preparation. Upon the hydrolysis of this fluorogenic substrate, the resulting product, […]. 4-Methyllumbelliferone, can be excited at 365 nm and emits at 440 nm. This fluorescence which can be detected by a standard fluorescence plate reader. Data were normalized to the controls for basal activity (without enzyme) and 100% activity (with enzyme). In the AC50 values were determined from concentration-response data modeled with the standard Hill equation. Assay buffer: 50 mM citric acid (titrated with potassium phosphate to pH 4.5), 0.005% Tween-20, pH 4.5. (pH 4.5 is an optimal condition for this enzyme assay) 1536-well assay protocol for the human alpha-galactosidase: (1) Add 2 ul/well of enzyme (12 nM final) (2) Add 23 nL compounds in DMSO solution. The final titration was 0.7 nM to 77 uM. (3) Add 1 ul of substrate ([…]) (4) Incubate at room temperature for 20 min. (5) Add 2 ul stop solution (1M NaOH and 1M Glycine mixture, pH 10) (6) Detect the assay plate in a ViewLux plate reader (PerkinElmer) with Ex=365 nm and Em=440nm. Keywords: MLSMR, MLPCN, NIH Roadmap, qHTS, NCGC, : Alpha-galactosidase, Fabry Disease, pharmacological chaperone, chaperone therapy

Alpha-galactosidase A (Homo sapiens), sequence (P06280 whole entry, looked up): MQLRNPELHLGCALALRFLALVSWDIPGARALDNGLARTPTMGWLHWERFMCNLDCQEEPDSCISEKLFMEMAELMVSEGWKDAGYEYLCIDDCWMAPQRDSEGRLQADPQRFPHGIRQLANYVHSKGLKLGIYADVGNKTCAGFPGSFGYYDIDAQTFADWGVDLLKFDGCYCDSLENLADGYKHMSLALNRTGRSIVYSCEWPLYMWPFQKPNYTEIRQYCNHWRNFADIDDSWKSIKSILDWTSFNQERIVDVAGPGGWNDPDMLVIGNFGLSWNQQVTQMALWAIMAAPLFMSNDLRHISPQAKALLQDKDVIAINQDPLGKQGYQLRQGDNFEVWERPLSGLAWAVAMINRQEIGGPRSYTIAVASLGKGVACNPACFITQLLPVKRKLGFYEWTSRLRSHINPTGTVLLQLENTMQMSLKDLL

SMILES	activity change, negative = inhibition
O=S(=O)(c1ccccc1Br)N1CCN(c2nc(-c3ccccc3)nc3ccccc23)CC1	-29.7% (inactive)
O=[N+]([O-])c1cccc(S(=O)(=O)N2CCN(c3nc(-c4ccccc4)nc4ccccc34)CC2)c1	-5.88% (inactive)
NS(=O)(=O)c1ccc(S(=O)(=O)N2CCN(c3nc(-c4cccs4)nc4ccccc34)CC2)cc1	-10.2% (inactive)
O=S(=O)(c1ccc2ccccc2c1)N1CCN(c2nc(-c3ccccc3)nc3ccccc23)CC1	-6.14% (inactive)
O=[N+]([O-])c1ccc(S(=O)(=O)N2CCN(c3nc(-c4ccccc4)nc4ccccc34)CC2)cc1	-5.35% (inactive)
O=S(=O)(c1cccc(C(F)(F)F)c1)N1CCN(c2nc(-c3ccccc3)nc3ccccc23)CC1	-10.1% (inactive)
O=S(=O)(c1ccccc1Cl)N1CCN(c2nc(-c3cccs3)nc3ccccc23)CC1	-18.3% (inactive)
O=S(=O)(c1cccc(Cl)c1)N1CCN(c2nc(-c3cccs3)nc3ccccc23)CC1	-10.8% (inactive)
COc1ccc(-c2nc(N3CCN(S(=O)(=O)c4ccccc4)CC3)c3ccccc3n2)cc1	-8.9% (inactive)
N#Cc1ccccc1S(=O)(=O)N1CCN(c2nc(-c3ccccc3)nc3ccccc23)CC1	-13.5% (inactive)
N#Cc1ccccc1S(=O)(=O)N1CCN(c2nc(-c3cccs3)nc3ccccc23)CC1	-3.19% (inactive)
O=S(=O)(c1ccc(Cl)cc1)N1CCN(c2nc(-c3cccc(Br)c3)nc3ccccc23)CC1	2.53% (inactive)
O=S(=O)(c1ccccc1C(F)(F)F)N1CCN(c2nc(-c3cccs3)nc3ccccc23)CC1	-3.95% (inactive)
NS(=O)(=O)c1ccc(S(=O)(=O)N2CCN(c3nc(-c4ccccc4)nc4ccccc34)CC2)cc1	-14.3% (inactive)
O=S(=O)(c1ccc(OC(F)(F)F)cc1)N1CCN(c2nc(-c3ccccc3)nc3ccccc23)CC1	-4.05% (inactive)
CC(=O)c1ccc(S(=O)(=O)N2CCN(c3nc(-c4ccccc4)nc4ccccc34)CC2)cc1	-2.18% (inactive)
O=[N+]([O-])c1ccc(S(=O)(=O)N2CCN(c3nc(-c4cccs4)nc4ccccc34)CC2)cc1	-5.18% (inactive)
CCOC(=O)c1ccc(S(=O)(=O)N2CCN(c3nc(-c4ccccc4)nc4ccccc34)CC2)cc1	-7.72% (inactive)
O=S(=O)(c1ccc2c(c1)OCCO2)N1CCN(c2nc(-c3cccs3)nc3ccccc23)CC1	-4.11% (inactive)
O=S(=O)(c1ccc(Cl)cc1)N1CCN(c2nc(-c3ccc(F)cc3)nc3cc(Cl)ccc23)CC1	-2.54% (inactive)

SMILES	activity change, negative = inhibition
O=S(=O)(c1ccc(F)cc1)N1CCN(c2nc(-c3ccc(F)cc3)nc3cc(Cl)ccc23)CC1	-8.46% (inactive)
O=S(=O)(c1ccccc1C(F)(F)F)N1CCN(c2nc(-c3ccccc3)nc3ccccc23)CC1	-8.09% (inactive)
O=S(=O)(c1ccc2c(c1)CCC2)N1CCN(c2nc(-c3ccccc3)nc3ccccc23)CC1	-8.4% (inactive)
O=[N+]([O-])c1cccc(S(=O)(=O)N2CCN(c3nc(-c4cccs4)nc4ccccc34)CC2)c1	-1.82% (inactive)
O=S(=O)(c1ccc(C(F)(F)F)cc1)N1CCN(c2nc(-c3cccs3)nc3ccccc23)CC1	-9.68% (inactive)
O=S(=O)(c1cccc(C(F)(F)F)c1)N1CCN(c2nc(-c3cccs3)nc3cc(Cl)ccc23)CC1	-16.1% (inactive)
O=S(=O)(c1cccc(C(F)(F)F)c1)N1CCN(c2nc(-c3cccs3)nc3ccccc23)CC1	-4.24% (inactive)
N#Cc1ccc(S(=O)(=O)N2CCN(c3nc(-c4cccs4)nc4ccccc34)CC2)cc1	-2.99% (inactive)
O=S(=O)(c1ccc(OC(F)(F)F)cc1)N1CCN(c2nc(-c3cccs3)nc3ccccc23)CC1	-12.6% (inactive)
CC(=O)c1ccc(S(=O)(=O)N2CCN(c3nc(-c4cccs4)nc4ccccc34)CC2)cc1	-7.55% (inactive)
O=S(=O)(c1ccc(F)cc1)N1CCN(c2nc(-c3cccs3)nc3cc(Cl)ccc23)CC1	-15.3% (inactive)
CC(C)(C)c1ccc(S(=O)(=O)N2CCN(c3nc(-c4cccs4)nc4ccccc34)CC2)cc1	-12.9% (inactive)
COc1ccc(S(=O)(=O)N2CCN(c3nc(-c4ccccc4)nc4ccccc34)CC2)cc1	-3.17% (inactive)
Cc1ccc(S(=O)(=O)N2CCN(c3nc(-c4cccs4)nc4ccccc34)CC2)cc1	-5.03% (inactive)
O=S(=O)(c1ccccc1)N1CCN(c2nc(-c3ccc(F)cc3)nc3cc(Cl)ccc23)CC1	-1.96% (inactive)
S=C(NCCCc1cnc[nH]1)NCCCN(Cc1ccc(Cl)c(Cl)c1)c1ccc(Br)cn1	-6.2% (inactive)
CCOC(=O)c1ccc(S(=O)(=O)N2CCN(c3nc(-c4cccs4)nc4ccccc34)CC2)cc1	-9.25% (inactive)
COc1ccc(S(=O)(=O)N2CCN(c3nc(-c4cccs4)nc4ccccc34)CC2)cc1OC	-9.79% (inactive)
O=S(=O)(c1ccc(F)cc1)N1CCN(c2nc(-c3ccccc3)nc3cc(Cl)ccc23)CC1	-14% (inactive)
O=S(=O)(c1ccc2c(c1)CCCC2)N1CCN(c2nc(-c3cccs3)nc3ccccc23)CC1	-4.94% (inactive)
